FXIIa inh: inhibitors of human coagulation factor XIIa | purified human FXIIa, AMC substrate fluorescence, 2 h | inhibition, % at 10 µM | 0.2% of 33,000 active | AID 701; in the data active = inhibition above about 30%
FXIa inh: blocks human coagulation factor XIa activity. P03951. purified human FXIa, fluorogenic AMC substrate cleavage. inhibition, % at 10 µM. 0.3% of 33,000 active;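 active = inhibition above 40% in the primary screen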
Of the large screens only hits and unclear results are named; the others gave an inactive call. An excerpt weighted towards active compounds, which were near 0.33% of everything screened.

CCCc1nc2ccccc2c(=O)n1-c1ccc(OC)cc1	FXIa inh 42
CCOC(=O)c1c(C)n(Cc2ccccc2)c2ccc(OCC(O)Cn3nc(C)cc3C)cc12 (centres undefined)	FXIa inh 101
CC(C)(C)NC(=O)Cn1cc(C(=O)c2ccccc2F)c2ccccc21	none
CN(C)CCc1nc2ccccc2c(=O)n1-c1ccccc1	none
CCN1CCN(CC(=O)c2c(C)n(Cc3ccccc3)c3ccc(OC)cc23)CC1	none
COP(=O)(OC)C1(Nc2ccc(C)cc2)CCCCC1	none

Assay outcomes: PubChem, PCMD
